Potency and outcome data for 22 compounds are collected here from PubChem BioAssay (NCATS).

“And” between values parts separate entries of the source, which are not always exact repeats. Equal entries are not always repeated. Results filed as inconclusive are left out. The source made the active and inactive calls. Calls come from the whole dose curve; as a rule, active = well fitted curve in the direction sought with a large enough effect; inconclusive = small, poorly fitted or top-dose-only effect, or another doubt; inactive = no such curve, though single readings can be large; an effect the other way counts as inactive or inconclusive.

Test [1] concerns the target N-terminal Xaa-Pro-Lys N-methyltransferase 1 (Homo sapiens) (UniProt Q9BV86). The experiment in a line: qHTS Assay for Inhibitors of N-terminal methyltransferase 1 (NTMT1): LOPAC validation of the NTMT1 SAHH-coupled ThioGlo3 Assay (AID 1347143).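 Note: SAH from peptide methylation measured as thiol fluorescence via SAHH coupling and ThioGlo3; nearly all actives have a fitted effect of over 70% in size.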 Note: potency is the fitted concentration of half-maximal effect. In short, it runs like this:
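Steps: dispense 125nM NTMT1; pin-transfer test compounds at several concentrations, with 1uM RCC1-6 peptide as control; incubate 1 min; start with reagent holding 100uM SAM, 10uM SAHH, 15uM ThioGlo3; read at 0 and 30 min.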

The subject of test [2] is Zika virus NS2B-NS3 protease (unlinked). The experiment in a line: Optimization of GU AMC qHTS for Zika virus inhibitors: Unlinked NS2B-NS3 protease assay (AID 1347151). Note: series mostly up to about 52 µM; nearly all actives have a fitted effect of over 80% in size. In a few lines: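 Fluorescence read-out (340 nm ex / 450 nm em) of AMC peptide cleavage, taken immediately and after 15 min at room temperature (~20% conversion). Enzyme was the unlinked NS2B–NS3 complex at 25 nM in Tris pH 8.0 buffer.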

For test [3], the system named is Zika virus NS2B-NS3 protease. Description: Primary screen GU AMC qHTS for Zika virus inhibitors (AID 1347154). Note: nearly all actives have a fitted effect of over 70% in size. In a few lines: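 Unlinked Zika NS2B hydrophilic domain–NS3 protease complex at 25 nM in 10 mM Tris-HCl pH 8.0, 0.01% Tween 20, with an AMC peptide substrate. Fluorescence change (340/450 nm) over 15 min at room temperature, normalized to controls, fitted to 4-parameter Hill.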

The test system of test [4] is Zika virus NS2B-NS3 protease (unlinked complex). The experiment in a line: Primary screen GU Rhodamine qHTS for Zika virus inhibitors: Unlinked NS2B-NS3 protease assay (AID 1347159). Note: nearly all actives have a fitted effect of over 60% in size. In short, it runs like this:
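Buffer 10 mM Tris-HCl pH 8.0, 0.01% Tween 20. Unlinked protease 25 nM; compound preincubation 15 min, RT, protected from light. Substrate Rhod110, 1.5 microM; ~15% conversion in 15 min.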

Test [5] deals with Zika virus NS2B-NS3 protease (linked construct). Description: Primary screen NINDS Rhodamine qHTS for Zika virus inhibitors (AID 1347160). Note: nearly all actives have a fitted effect of over 55% in size. To be noted: outcome: dose series up to 57.1 µM unless noted. In a few lines: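 Aprotinin served as in-plate control. Conditions: 25 nM linked NS2B-NS3, pH 8.0 Tris buffer, titrated compounds, 15 min preincubation and 15 min reaction with 1.5 microM Rhod110 substrate at room temperature.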

The next test concerns the target Furin (Homo sapiens) (UniProt P09958). Description: Furin counterscreen qHTS for Zika virus inhibitors (AID 1347149). Note: potency is the fitted concentration of half-maximal effect; nearly all actives have a fitted effect of over 70% in size. In a few lines:
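Counterscreen measures cleavage of 2 microM BOC-RVRR-AMC, below its ~15 microM Km, by 5 nM full-length human furin at pH 7.0 after a 15-min compound preincubation. Inhibition derives from the 15-min fluorescence increase at 37C.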

Test [6] deals with Zika virus NS2B-NS3 protease (linked construct). Description: Confirmatory screen NINDS AMC qHTS for Zika virus inhibitors (AID 1347152). Note: potency is the fitted concentration of half-maximal effect; nearly all actives have a fitted effect of over 70% in size. In a few lines: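 Linked NS2B-NS3 1 nM, Tris pH 8.0/0.01% Tween 20; cpd 15 min RT dark; + Nle-KRR-AMC 10 µM (Km 18.3 µM); read 0 and 15 min, 340/450 nm; %inh vs controls, 4-param Hill.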
In test [7] the test system is Zika virus NS2B-NS3 protease (unlinked complex). The experiment in a line: Confirmatory screen GU AMC qHTS for Zika virus inhibitors (AID 1347153). In short, it runs like this: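 Noncovalent NS2B hydrophilic domain/NS3 protease complex (25 nM) in 10 mM Tris-HCl pH 8.0, 0.01% Tween 20 was preincubated 15 min at room temperature with compounds. Then 10 µM AMC substrate (Km 18.3 µM) was added; fluorescence was read over 15 min and fitted to a 4-parameter Hill equation.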

The nature of test [8]: ZIKV-mCherry secondary qHTS for Zika virus inhibitors (AID 1347158). Note: top concentration of the series differs between compounds. In short, it runs like this:
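This orthogonal imaging screen measured ZIKV-mCherry infection of Vero cells exposed to compound, MOI 1, 48-72 h. Percent infection came from segmented nuclei scored mCherry-positive above 3 SD of negative controls.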

Test [9] in a line: Confirmatory screen NINDS Rhodamine qHTS for Zika virus inhibitors (AID 1347161). Note: potency is the fitted concentration of half-maximal effect; nearly all actives have a fitted effect of over 60% in size. In a few lines:
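In 10 mM Tris-HCl pH 8.0 containing 0.01% Tween 20, linked NS2B-NS3 protease (25 nM final) is exposed to test compounds for 15 min. Cleavage of 1.5 microM Rhodamine110 substrate is tracked by fluorescence over 15 min.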

Test [10] concerns Zika virus NS2B-NS3 protease (linked). The experiment in a line: 384 well plate NINDS AMC confirmatory qHTS for Zika virus inhibitors (AID 1347163). Note: potency is the fitted concentration of half-maximal effect; nearly all actives have a fitted effect of over 50% in size. In short, it runs like this: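 Enzyme (5, 30 or 60 nM final) first met test compounds for ~15 min. The AMC-tagged peptide Ac-VKTGKR-AMC followed at 30 microM. Fluorescence was then recorded at 25 min and scaled against no-enzyme and no-inhibitor wells.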

Chain of N-terminal Xaa-Pro-Lys N-methyltransferase 1 (Homo sapiens) (Q9BV86 whole entry, looked up): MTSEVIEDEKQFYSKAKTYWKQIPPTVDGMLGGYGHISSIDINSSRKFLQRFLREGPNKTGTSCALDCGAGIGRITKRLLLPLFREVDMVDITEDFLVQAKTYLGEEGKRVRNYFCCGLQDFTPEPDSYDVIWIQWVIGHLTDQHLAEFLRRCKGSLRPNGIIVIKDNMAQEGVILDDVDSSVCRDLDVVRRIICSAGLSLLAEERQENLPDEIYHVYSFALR
Chain of Furin (Homo sapiens) (P09958 whole entry, looked up): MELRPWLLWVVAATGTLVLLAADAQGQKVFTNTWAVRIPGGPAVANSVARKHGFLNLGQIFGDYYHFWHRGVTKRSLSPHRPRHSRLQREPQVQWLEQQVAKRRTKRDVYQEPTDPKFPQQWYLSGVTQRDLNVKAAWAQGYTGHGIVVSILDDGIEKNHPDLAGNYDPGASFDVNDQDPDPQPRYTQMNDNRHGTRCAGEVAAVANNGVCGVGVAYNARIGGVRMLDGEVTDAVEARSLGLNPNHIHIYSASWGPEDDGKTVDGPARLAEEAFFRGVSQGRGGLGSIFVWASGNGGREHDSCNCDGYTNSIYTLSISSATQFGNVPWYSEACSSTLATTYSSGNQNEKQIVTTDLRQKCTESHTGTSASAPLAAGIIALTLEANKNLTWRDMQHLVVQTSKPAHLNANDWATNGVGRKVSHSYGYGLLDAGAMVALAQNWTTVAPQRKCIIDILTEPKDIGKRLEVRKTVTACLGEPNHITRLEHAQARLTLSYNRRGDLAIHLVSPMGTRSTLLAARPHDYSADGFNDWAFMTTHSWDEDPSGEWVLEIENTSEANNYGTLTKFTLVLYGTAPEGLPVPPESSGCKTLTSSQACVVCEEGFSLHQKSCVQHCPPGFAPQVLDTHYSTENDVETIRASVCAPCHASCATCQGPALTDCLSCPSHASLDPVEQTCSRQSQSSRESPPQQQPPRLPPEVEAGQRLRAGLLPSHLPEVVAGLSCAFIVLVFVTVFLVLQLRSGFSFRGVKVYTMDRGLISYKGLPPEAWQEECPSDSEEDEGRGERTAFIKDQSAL

As for `NC(=O)OCC(COC(N)=O)c1ccccc1`, the Potency result in test [1], in [2] and in test [3] was “inactive” throughout.
Consider `Nc1nnc(-c2cccc(Cl)c2Cl)c(N)n1`, for which the Potency result in test [1], in [2] and in [3] was “inactive” each time.
Consider `CCOC(=O)C(C)(C)Oc1ccc(Cl)cc1`, for which the Potency entry in test [1], in test [2] and in test [3] was “inactive” each time.
As for `Cn1c(=O)c2c(ncn2C)n(C)c1=O`, the Potency result in test [1], in test [2] and in test [3] was “inactive” throughout.
As to `Cn1cnc2c1c(=O)[nH]c(=O)n2C`, the Potency result in test [1], in [2] and in test [3] was “inactive” in each case.
`CN1CCC(=C2c3ccccc3C=Cc3ccccc32)CC1`: the Potency result in test [1], in test [2] and in test [3] was “inactive” each time.
Take `NC(CO)C(=O)NNCc1ccc(O)c(O)c1O` (stereo unspecified): the Potency in test [1] was 8.91 µM (active). In addition, the Potency result in [2] and in test [3] was “inactive” in each case.
Consider `OCCN1CCN(CCCN2c3ccccc3Sc3ccc(C(F)(F)F)cc32)CC1`, for which the Potency in test [1] is 44.7 µM (active). In addition, the Potency entry in test [2] and in [3] was “inactive” throughout.
With `COc1ccc(C2CNC(=O)C2)cc1OC1CCCC1` (stereo unspecified), the Potency result in test [1], in test [2] and in test [3] was “inactive” each time.
Consider `COc1nc(C)nc(Cl)c1NC1=NCCN1`, for which the Potency result in test [1], in test [2] and in [3] was “inactive” in each case.
With `Fc1ccc([C@@H]2CCNC[C@H]2COc2ccc3c(c2)OCO3)cc1`, the Potency result in test [1], in [2] and in test [3] was “inactive” each time.
For the compound `CN(C)C(=O)C(CCN1CCC(O)(c2ccc(Cl)cc2)CC1)(c1ccccc1)c1ccccc1`, the Potency entry in [1], in test [2] and in test [3] was “inactive” in each case.
Take `CN1C2CCC1CC(OC(=O)C(CO)c1ccccc1)C2` (stereo unspecified): the Potency entry in test [1], in test [2] and in [3] was “inactive” throughout.
For the compound `CNCCCC12CCC(c3ccccc31)c1ccccc12`, the Potency entry in test [2], in [3] and in test [4] was “inactive” in each case. Besides, the call in test [5] was inactive.
Consider `O=c1c(-c2ccc(O)cc2)coc2cc(O)cc(O)c12`, for which the Potency entry in [2] and in test [3] was “inactive” in each case.
For `Cn1ccc2cc3c(cc21)CCN3C(=O)Nc1cccnc1`, the Potency was 21.5 µM (active) in the test with Furin (Homo sapiens); 24.1 µM (active) in [6]; 27.1 µM (active) in [7]; 62.2 µM (active) in [9]; 31.6 µM (active) and 178 µM (active) in test [10]. In addition, the result in [8] was inactive.
Consider `Clc1ccccc1C(c1ccccc1)(c1ccccc1)n1ccnc1`, for which the Potency entry in test [1] and in test [3] was “inactive” in each case.
For the compound `CC(C)(Oc1ccc(C2CC2(Cl)Cl)cc1)C(=O)O` (stereo unspecified), the Potency entry in test [1], in test [2] and in [3] was “inactive” in each case.
As to `Cc1ccc(-c2cc(C(F)(F)F)nn2-c2ccc(S(N)(=O)=O)cc2)cc1`, the Potency result in test [1], in [2], in test [3] and in test [4] was “inactive” in each case. The outcome in [5] was inactive.
With `CN(C)C(=N)N=C(N)N`, the Potency result in test [3] is “inactive”.
Regarding `COc1ccc2[nH]cc(CCNC(C)=O)c2c1`, the Potency entry in test [3] is “inactive”. For the same compound, the outcome in test [5] was inactive.
For the compound `CN1CCN(C2=Nc3cc(Cl)ccc3Nc3ccccc32)CC1`, the Potency entry in test [2] and in test [3] was “inactive” in each case.
